For some assays here: Results with a measured potency or affinity are listed apart.

Data on 5 molecules can be found in ChEMBL document CHEMBL3988442, “University of Dundee, Small-Polar-MMV Screening Library” (2021).

What all share (design): scale not given: direction of the effect not stated beside the values
In experiment [1] the target is Protein translocase subunit SecA (Escherichia coli (strain K12)) (UniProt P10408). As to the kind of experiment: Assay to Identify E. coli SecA ATPase Inhibitors. In kind it is functional. To be noted: 30 µM.
Chain of Protein translocase subunit SecA (Escherichia coli (strain K12)) (P10408 whole entry): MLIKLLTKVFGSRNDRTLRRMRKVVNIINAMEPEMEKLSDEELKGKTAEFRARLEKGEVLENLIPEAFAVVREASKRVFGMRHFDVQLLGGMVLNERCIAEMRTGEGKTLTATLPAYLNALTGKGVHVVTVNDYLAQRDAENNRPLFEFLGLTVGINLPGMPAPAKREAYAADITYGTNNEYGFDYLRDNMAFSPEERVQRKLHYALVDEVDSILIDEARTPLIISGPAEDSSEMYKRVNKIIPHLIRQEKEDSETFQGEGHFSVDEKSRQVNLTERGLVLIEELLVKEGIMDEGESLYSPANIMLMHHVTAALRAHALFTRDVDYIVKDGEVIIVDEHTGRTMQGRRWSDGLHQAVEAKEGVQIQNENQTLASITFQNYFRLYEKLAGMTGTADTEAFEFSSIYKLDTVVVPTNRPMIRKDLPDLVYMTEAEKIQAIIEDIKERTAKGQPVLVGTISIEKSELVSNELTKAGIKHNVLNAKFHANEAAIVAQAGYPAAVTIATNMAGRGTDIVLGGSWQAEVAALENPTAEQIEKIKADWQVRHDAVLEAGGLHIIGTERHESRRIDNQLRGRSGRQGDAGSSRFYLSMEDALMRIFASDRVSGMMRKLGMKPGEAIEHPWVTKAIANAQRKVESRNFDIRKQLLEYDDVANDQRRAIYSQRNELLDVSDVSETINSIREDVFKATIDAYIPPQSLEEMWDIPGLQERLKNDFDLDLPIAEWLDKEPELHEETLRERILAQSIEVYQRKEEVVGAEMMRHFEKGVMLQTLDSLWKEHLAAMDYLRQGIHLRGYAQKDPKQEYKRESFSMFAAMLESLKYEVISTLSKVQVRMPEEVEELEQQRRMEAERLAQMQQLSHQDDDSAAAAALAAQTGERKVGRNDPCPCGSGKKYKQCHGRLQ
For experiment [2], the target named is T1, Ubiquitin-activating enzyme e1, putative (Leishmania donovani (strain BPK282A1)) (UniProt E9BSI1).
T1 sequence (whole entry): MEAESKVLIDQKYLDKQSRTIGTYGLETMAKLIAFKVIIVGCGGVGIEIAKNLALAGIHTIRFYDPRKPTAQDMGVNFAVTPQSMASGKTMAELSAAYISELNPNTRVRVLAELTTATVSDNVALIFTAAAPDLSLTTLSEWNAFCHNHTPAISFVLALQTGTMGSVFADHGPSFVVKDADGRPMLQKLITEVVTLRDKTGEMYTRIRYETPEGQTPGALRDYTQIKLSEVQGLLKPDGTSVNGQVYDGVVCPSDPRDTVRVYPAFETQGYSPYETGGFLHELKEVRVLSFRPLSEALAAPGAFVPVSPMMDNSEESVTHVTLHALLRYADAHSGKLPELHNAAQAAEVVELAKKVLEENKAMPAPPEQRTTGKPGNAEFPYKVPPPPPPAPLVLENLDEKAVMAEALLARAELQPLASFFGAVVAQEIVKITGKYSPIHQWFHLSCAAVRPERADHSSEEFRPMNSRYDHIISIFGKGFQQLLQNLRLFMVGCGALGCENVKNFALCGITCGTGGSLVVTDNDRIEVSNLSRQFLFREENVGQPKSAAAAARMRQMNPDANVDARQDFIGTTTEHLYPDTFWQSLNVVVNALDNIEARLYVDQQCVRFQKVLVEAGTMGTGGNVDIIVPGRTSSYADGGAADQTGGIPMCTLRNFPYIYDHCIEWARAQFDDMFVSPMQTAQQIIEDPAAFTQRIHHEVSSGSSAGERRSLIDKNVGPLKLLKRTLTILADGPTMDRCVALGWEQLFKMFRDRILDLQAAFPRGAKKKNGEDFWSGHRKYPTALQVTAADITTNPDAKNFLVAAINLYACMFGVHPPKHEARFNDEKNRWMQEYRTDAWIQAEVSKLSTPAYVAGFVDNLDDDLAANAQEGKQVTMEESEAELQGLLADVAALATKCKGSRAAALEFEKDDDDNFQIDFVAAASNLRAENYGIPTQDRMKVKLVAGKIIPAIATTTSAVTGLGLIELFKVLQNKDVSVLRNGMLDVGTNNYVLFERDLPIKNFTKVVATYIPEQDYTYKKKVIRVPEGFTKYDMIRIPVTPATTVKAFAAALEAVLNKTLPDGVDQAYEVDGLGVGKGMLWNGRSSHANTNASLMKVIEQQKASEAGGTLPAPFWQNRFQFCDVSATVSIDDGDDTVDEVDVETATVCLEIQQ
As to the kind of experiment: Leishmania donovani Ubiquitin Activating Enzyme (LdE1). Type of experiment: functional. The following applies: 30 µM.

For experiment [3], the target named is T2, Aspartate--tRNA(Asp/Asn) ligase (Mycobacterium tuberculosis (strain ATCC 25618 / H37Rv)) (UniProt P9WFW3). Further: in the data most compounds retested in dose-response had high values.
T2 sequence (whole entry): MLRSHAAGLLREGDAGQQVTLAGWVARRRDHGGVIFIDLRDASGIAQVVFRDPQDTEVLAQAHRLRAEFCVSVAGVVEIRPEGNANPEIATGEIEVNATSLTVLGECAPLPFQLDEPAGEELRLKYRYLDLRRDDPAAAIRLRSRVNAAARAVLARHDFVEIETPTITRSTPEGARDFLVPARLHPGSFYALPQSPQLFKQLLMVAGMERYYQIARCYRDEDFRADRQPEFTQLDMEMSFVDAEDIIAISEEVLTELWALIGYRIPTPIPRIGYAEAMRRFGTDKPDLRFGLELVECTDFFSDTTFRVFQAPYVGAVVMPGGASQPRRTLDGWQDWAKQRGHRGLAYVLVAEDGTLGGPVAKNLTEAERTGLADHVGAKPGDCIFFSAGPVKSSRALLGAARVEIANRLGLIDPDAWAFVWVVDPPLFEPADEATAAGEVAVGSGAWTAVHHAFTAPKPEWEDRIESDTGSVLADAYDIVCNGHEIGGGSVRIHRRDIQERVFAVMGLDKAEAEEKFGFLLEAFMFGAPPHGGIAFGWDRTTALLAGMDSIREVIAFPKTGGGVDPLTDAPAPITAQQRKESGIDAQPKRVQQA
As to the kind of experiment: Assay for Asp RNA synthetase-1 from Mycobacterium tuberculosis. Type of experiment: functional. To be noted: 30 µM.

Experiment [4] has as its target AMP-activated protein kinase, AMPK (Homo sapiens) (UniProt P54646+O43741+P54619+Q9UGJ0+Q9Y478+Q13131+Q9UGI9). As to the kind of experiment: AMP-dependent Kinase enzyme assay. An in vitro enzyme assay that detects ADP turnover that is directly proportional to AMPK activity. This uses naive AMPK that is activated during the assay with MK-8722. Type of experiment: functional. To be noted: 30 µM.

The target in experiment [5] is Sialic acid-binding Ig-like lectin 9 (Homo sapiens) (UniProt Q9Y336). As to the kind of experiment: Hs-Siglec9 ALPHAscreen SOP 20170721. To be noted: 10 µM. A general note: Alpha assays give light when donor and acceptor beads are brought close together.
Chain of Sialic acid-binding Ig-like lectin 9 (Homo sapiens) (Q9Y336 whole entry): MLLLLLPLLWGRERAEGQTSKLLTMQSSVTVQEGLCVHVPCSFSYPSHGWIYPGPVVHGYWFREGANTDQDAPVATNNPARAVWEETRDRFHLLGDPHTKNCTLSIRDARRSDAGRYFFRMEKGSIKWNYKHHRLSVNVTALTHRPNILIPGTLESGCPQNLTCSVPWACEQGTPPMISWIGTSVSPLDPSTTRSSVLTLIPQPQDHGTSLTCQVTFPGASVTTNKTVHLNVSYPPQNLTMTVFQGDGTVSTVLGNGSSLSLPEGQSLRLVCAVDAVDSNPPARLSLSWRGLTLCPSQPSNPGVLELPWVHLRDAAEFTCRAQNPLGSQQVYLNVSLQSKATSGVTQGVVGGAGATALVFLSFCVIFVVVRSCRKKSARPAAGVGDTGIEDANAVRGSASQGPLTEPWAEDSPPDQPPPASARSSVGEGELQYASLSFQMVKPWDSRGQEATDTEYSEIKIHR
In experiment [6] the test system is Trypanosoma cruzi. As to the kind of experiment: Trypanosoma cruzi phosphomannomutase and mannose-1-phosphate guanylyltransferase assay. Type of experiment: functional. To be noted: 10 µM.
Experiment [7] concerns the target T3, Arginase-2, mitochondrial (Homo sapiens) (UniProt P78540).
T3 sequence (whole entry): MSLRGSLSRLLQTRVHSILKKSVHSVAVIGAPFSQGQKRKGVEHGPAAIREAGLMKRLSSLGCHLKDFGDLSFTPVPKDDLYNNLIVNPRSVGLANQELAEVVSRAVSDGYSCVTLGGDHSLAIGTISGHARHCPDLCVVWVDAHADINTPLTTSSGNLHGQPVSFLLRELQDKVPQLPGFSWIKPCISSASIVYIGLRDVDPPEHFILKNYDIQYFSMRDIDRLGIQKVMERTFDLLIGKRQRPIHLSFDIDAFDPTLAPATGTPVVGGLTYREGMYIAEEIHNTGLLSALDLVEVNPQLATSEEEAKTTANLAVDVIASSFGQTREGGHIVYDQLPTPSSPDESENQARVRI
As to the kind of experiment: in vitro enzyme assay to detect the production of urea directly proportional to the activity of Arginase II. Further: in the data most compounds retested in dose-response had high values. In kind it is functional. The following applies: 33.3 µM.

Experiment [8] addresses T4, Proteasome subunit beta (Trypanosoma cruzi) (UniProt O96673).
T4 sequence (whole entry): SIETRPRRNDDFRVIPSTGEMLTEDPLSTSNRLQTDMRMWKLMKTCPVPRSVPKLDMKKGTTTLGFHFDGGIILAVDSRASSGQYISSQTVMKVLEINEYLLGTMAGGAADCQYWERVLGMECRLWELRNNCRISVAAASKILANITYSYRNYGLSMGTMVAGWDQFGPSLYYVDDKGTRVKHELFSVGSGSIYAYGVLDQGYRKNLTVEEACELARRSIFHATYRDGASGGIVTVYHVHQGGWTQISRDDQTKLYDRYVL
As to the kind of experiment: Trypanosoma cruzi proteasome chymotrypsin-like activity (TcProtChymo) assay. Further: in the data most compounds retested in dose-response had high values. In kind it is functional. To be noted: 9.37 µM.

For experiment [9], the species on record is Homo sapiens. As to the kind of experiment: To identify inhibition of the IFN signalling (Jak-Stat) pathway via expression of an eGFP reporter gene under the control of an IFN-stimulated response element (ISRE) containing MxA promoter. Type of experiment: functional. The following applies: 30 µM. A general note: In a reporter assay the amount or activity of a reporter protein is the signal.

Experiment [10] addresses Shiga toxin 2 (Escherichia coli O157:H7) (UniProt P09385+P09386). As to the kind of experiment: E. coli 0.157:H7 Shiga Toxin SOP - stx2 screening assay. Type of experiment: functional. To be noted: 30 µM.
For experiment [11], the target named is T5, Tyrosyl-tRNA synthetase, putative (Trypanosoma cruzi (strain CL Brener)) (UniProt Q4DSP6).
T5 sequence (whole entry): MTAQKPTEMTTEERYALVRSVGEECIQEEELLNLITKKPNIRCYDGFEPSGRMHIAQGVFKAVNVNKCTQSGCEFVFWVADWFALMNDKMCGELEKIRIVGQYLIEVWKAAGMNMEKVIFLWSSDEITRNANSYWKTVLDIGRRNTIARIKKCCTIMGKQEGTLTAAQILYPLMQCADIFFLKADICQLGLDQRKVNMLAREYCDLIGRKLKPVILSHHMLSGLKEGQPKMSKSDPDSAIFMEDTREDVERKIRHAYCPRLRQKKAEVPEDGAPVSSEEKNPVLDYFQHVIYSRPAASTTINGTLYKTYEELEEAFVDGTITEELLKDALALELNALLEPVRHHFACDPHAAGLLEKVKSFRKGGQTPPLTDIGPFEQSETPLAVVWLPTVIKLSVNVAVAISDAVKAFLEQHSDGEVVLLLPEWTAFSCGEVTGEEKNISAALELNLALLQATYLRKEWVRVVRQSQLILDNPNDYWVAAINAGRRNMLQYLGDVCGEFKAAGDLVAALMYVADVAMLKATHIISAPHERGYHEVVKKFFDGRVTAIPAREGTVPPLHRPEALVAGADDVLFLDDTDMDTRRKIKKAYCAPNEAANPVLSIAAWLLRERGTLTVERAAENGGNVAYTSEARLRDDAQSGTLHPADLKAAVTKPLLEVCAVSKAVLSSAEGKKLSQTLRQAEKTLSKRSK
As to the kind of experiment: Trypanosoma cruzi tyrosyl tRNA synthetase (TcYRS) _High Tyrosine SOP. Further: in the data most compounds retested in dose-response had high values. In kind it is functional. To be noted: 30 µM.

The target in experiment [12] is T5, Tyrosyl-tRNA synthetase, putative (Trypanosoma cruzi (strain CL Brener)). As to the kind of experiment: Trypanosoma cruzi tyrosyl tRNA synthetase (TcYRS) SOP. In kind it is functional. The following applies: 30 µM.
In experiment [13] the target is Chromo domain-containing protein 1 (Saccharomyces cerevisiae (strain ATCC 204508 / S288c) (Baker's yeast)) (UniProt P32657). As to the kind of experiment: ScCHD-1 Enzyme Inhibition Assay. Further: in the data most compounds retested in dose-response had high values. Type of experiment: functional. The following applies: 30 µM.
Chain of Chromo domain-containing protein 1 (Saccharomyces cerevisiae (strain ATCC 204508 / S288c) (Baker's yeast)) (P32657 whole entry, the tested form may be a part): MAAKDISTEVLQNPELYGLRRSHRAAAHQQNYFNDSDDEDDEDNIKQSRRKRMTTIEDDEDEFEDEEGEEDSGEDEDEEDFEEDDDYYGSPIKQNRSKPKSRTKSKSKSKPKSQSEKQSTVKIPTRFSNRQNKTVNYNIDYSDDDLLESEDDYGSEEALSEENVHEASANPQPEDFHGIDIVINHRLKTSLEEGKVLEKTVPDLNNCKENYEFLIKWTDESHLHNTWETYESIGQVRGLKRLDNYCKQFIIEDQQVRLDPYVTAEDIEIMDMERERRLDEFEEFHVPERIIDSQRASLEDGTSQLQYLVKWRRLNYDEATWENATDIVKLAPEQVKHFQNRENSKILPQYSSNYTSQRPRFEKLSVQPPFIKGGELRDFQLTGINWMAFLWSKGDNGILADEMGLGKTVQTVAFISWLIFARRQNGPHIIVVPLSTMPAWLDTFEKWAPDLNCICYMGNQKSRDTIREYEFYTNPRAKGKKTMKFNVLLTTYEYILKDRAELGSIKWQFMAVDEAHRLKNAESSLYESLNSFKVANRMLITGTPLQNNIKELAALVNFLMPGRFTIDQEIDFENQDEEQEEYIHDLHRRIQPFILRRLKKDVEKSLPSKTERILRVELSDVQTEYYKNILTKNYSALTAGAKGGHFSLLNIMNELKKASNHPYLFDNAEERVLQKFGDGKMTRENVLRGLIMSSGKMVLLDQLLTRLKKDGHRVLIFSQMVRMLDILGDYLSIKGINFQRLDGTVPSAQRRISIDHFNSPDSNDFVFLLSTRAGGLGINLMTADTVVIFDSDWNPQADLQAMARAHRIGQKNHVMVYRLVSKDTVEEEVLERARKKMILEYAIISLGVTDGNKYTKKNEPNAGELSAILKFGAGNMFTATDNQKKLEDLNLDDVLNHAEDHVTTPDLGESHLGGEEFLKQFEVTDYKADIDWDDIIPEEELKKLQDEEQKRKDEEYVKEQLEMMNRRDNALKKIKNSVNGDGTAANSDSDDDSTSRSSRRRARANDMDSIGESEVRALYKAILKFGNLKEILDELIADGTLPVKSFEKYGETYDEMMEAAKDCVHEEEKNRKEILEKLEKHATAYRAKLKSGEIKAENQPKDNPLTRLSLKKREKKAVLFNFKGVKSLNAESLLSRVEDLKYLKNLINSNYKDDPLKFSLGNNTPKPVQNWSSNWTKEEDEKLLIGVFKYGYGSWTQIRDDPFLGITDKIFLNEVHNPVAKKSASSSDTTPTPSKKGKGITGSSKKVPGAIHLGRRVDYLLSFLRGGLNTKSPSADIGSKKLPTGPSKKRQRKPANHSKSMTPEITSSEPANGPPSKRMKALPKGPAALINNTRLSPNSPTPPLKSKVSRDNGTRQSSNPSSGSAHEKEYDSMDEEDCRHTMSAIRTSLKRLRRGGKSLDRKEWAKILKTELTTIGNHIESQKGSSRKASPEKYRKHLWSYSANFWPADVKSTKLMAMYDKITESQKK

`CN(Cc1cncnc1)[C@H]1CN(CC2CC2)[C@@H]2CCCO[C@@H]21`: the Percent Effect was -2.97% in experiment [1]; 10.7% in experiment [2]; 3.35% in experiment [3]; -6.16% in experiment [4]; 2.33% in [5]; 4.44% in experiment [6]. Moreover, the Percent Effect in experiment [7] is -51.8%; in experiment [8], 11.6%; in [9], -0.287%; in experiment [10], -9.01%; in experiment [11], 5.21%; in experiment [12], 2.5%. The Percent Effect in experiment [13] was -8.19%.
Turning to `CCS(=O)(=O)N[C@@H]1CN(Cc2cc(C)on2)C[C@@H]2CCCO[C@@H]21`, the Percent Effect in experiment [1] is -5.04%; in experiment [2] it was 8.11%; in experiment [3] it was 4.25%; in experiment [4], 0.656%; in experiment [5] it was 19%; in experiment [6], 1.66%. The Percent Effect in experiment [7] is 4.71%; in [8] it was 6.27%; in [9], -3.3%; in [10], 1.95%; in experiment [11], 6.45%; in experiment [12], 18.5%. The Percent Effect in [13] was -4.16%.
As for `c1ccc(OC[C@]23COC[C@H]2CN(Cc2ccoc2)C3)nc1`, the Percent Effect is -3.19% in experiment [1]; 10.7% in experiment [2]; -2.04% in experiment [3]; -1.7% in experiment [4]; 1.05% in [5]; 4.05% in experiment [6]. The Percent Effect in [7] is -57.9%; in [8], 12.1%; in experiment [9], -8.07%; in [10] it was -23.7%; in experiment [11], 3.12%; in experiment [12], 17.5%. Moreover, in experiment [13], the Percent Effect is -6.62%.
With `O=C(c1ccsc1)N1CCN2C[C@H](OCc3cccnc3)C[C@H]2C1`, the Percent Effect in experiment [1] was -4.24%; in experiment [2], 10.7%; in experiment [3] it was -1.78%; in experiment [4], 8.09%; in experiment [5], -1.36%; in experiment [6], -4.53%. Moreover, the Percent Effect in experiment [7] was 3.96%; in experiment [8], 11.5%; in experiment [9] it was 8.09%; in [10], 1.7%; in experiment [11], 1.06%; in experiment [12] it was -8.97%. For the same molecule, the Percent Effect in experiment [13] was -3.5%.
Consider `c1ccc(OC[C@H]2CCC[C@]23CN(Cc2nccs2)CCO3)nc1`, for which the Percent Effect in [1] is 1.87%; in experiment [2], 0%; in experiment [3] it was -0.162%; in [4] it was -19.9%; in experiment [5], 5.02%; in [6] it was -2.36%. Besides, the Percent Effect in [7] is -15.2%; in experiment [8], 3.08%; in experiment [9], 34.4%; in experiment [10] it was -11.8%; in [11], 1.06%; in [12], 3.85%. Besides, the Percent Effect in experiment [13] stood at 3.38%.
